# Values joined by “and” are separate entries in the source; they are usually repeats but may differ in a detail not shown here. Equal values may be shown once. Where a name gives a salt, the structure may show the parent alone. Hit rate of the full screen: of about 5,800 compounds, about 620 (11%) showed activity. The entries come from a sample that favours actives as a whole. Unmarked numbers belong to inactive results.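 Rule for the calls: active = score above a cut-off or among the top three wells of a plate; in these data no inactive exceeds 0.85.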
# Tested on: primary human hepatic stellate cells (donor 1)
# Assay: scaled lipid accumulation score (0 = DMSO-like, 1 = nortriptyline-like); higher = stronger HSC inactivation (lipid re-accumulation), active = hit call of the paper
# Settings: 48 h
# [1] = library stock concentration: 3.33 mM
# [2] = library stock concentration: 10 mM
# [3] = library stock concentration: 1 mM
# [4] = library stock concentration: 80 uM
# [5] = library stock concentration: 400 uM
# [6] = library stock concentration: 2 mM
smiles,measurement,setting,value
CC(NC(=O)Cc1cc(F)cc(F)c1)C(=O)NC1C(=O)N(C)c2ccccc2-c2ccccc21 (configuration not stated),scaled lipid accumulation score,[1],≤ 0
same,scaled lipid accumulation score,[2],0.235
N[C@@H](Cc1ccc(O)c(I)c1)C(=O)O [3-Iodo-L-tyrosine],scaled lipid accumulation score,[2],≤ -0.055
CCOC(=O)c1ccnc(C(=O)OCC)c1,scaled lipid accumulation score,[3],≤ 0
CC/C=C\C/C=C\C/C=C\CCCCCCCCCC(=O)O [Eicosatrienoic acid (20:3 n-3)],scaled lipid accumulation score,[3],0.075
Nc1nnc(Sc2ncc([N+](=O)[O-])s2)s1,scaled lipid accumulation score,[2],0.438
O=c1[nH]nc(Sc2ncc([N+](=O)[O-])s2)n1-c1ccc2c(c1)OCCO2,scaled lipid accumulation score,[2],1.25 (active)
O=C1NCCN1c1ncc([N+](=O)[O-])s1 [Niridazole],scaled lipid accumulation score,,≤ 0
CCCCC[C@H](O)/C=C/[C@@H]1[C@@H](CCCCCCCO)[C@@H](O)C[C@H]1O [Prostaglandin F1.alpha. Alcohol],scaled lipid accumulation score,[3],≤ 0
CCCCC(=O)Oc1ccccc1C(=O)O [Valeroyl Salicylate],scaled lipid accumulation score,[3],≤ 0
"CC[C@H](CO)Nc1nc(NCc2ccc(-c3ccccn3)cc2)c2ncn(C(C)C)c2n1 [CR8, (R)-Isomer]",scaled lipid accumulation score,[1],≤ 0
CCOC(=O)c1ncc2[nH]c3cccc(OC(C)C)c3c2c1C,scaled lipid accumulation score,[2],0.014
Cc1nc(N=Nc2cc(S(=O)(=O)O)c3cc([N+](=O)[O-])cc(S(=O)(=O)O)c3c2)c(COP(=O)(O)O)c(C=O)c1O [PPNDS tetrasodium],scaled lipid accumulation score,[2],0.229
CCCNCC(O)COc1ccccc1C(=O)CCc1ccccc1 (configuration not stated) [Rythmol],scaled lipid accumulation score,[2],0.811
"O=C(O)COc1ccc(OCCNC[C@H](O)COc2ccccc2)cc1 [ICI 215,001 hydrochloride]",scaled lipid accumulation score,[2],0.013
COCCNC(=O)COc1ccc(OCCNC[C@H](O)COc2ccccc2)cc1 [ZD 7114 hydrochloride],scaled lipid accumulation score,[2],0.134
CCCNCC(O)COc1ccccc1C(=O)CCc1ccccc1 (configuration not stated) [Propafenone hydrochloride],scaled lipid accumulation score,,0.742
same,scaled lipid accumulation score,library stock concentration: 5.3 mM,0.429
same,scaled lipid accumulation score,[2],0.365
N#Cc1ccccc1OCC(O)CNCCNC(=O)Nc1ccccc1 (configuration not stated),scaled lipid accumulation score,[2],0.135
CCCNCC(O)COc1ccccc1C(=O)CCc1ccccc1 (configuration not stated) [Propafenone],scaled lipid accumulation score,library stock concentration: 5.9 mM,0.566
CCCNCC(O)COc1ccccc1C(=O)CCc1ccccc1.Cl (configuration not stated) [Propafenone hydrochloride],scaled lipid accumulation score,[2],0.887 (active)
CCCNCC(O)COc1ccccc1C(=O)CCc1ccccc1 (configuration not stated) [Propafenone HCl],scaled lipid accumulation score,[1],0.241
same,scaled lipid accumulation score,[2],0.684
CC(C)ON(CC(=O)NO)S(=O)(=O)c1ccc(-c2ccccc2)cc1,scaled lipid accumulation score,[3],≤ 0
O=C1NN(C(=O)Nc2ccc(Br)cc2)[C@@H](c2ccccc2)[C@@H]1c1ccccc1,scaled lipid accumulation score,[2],0.026
COc1ccc(-c2cc3c(C)nc(N)nc3n([C@H]3CC[C@H](OCCO)CC3)c2=O)cn1,scaled lipid accumulation score,[1],≤ 0
same,scaled lipid accumulation score,[2],0.45
COc1cccc(-c2cc(F)ccc2C2Cc3nc(N)nc(C)c3C(=O)N2)n1 (configuration not stated),scaled lipid accumulation score,[1],0.806
COc1cccc(-c2cc(F)ccc2[C@H]2Cc3nc(N)nc(C)c3C(=O)N2)n1,scaled lipid accumulation score,[2],0.937 (active)
Cc1ccsc1C(=CCCN1CCC[C@@H](C(=O)O)C1)c1sccc1C,scaled lipid accumulation score,[2],≤ 0
O=C1N[C@@H]2[C@@H](O)[C@@H](O)[C@H](O)[C@@H](CO)N2C1=O [Kifunensine],scaled lipid accumulation score,[3],0.034
CC(CCCCC(=O)Nc1ccc(C(F)(F)F)cc1)NCCc1cnc[nH]1 (configuration not stated) [HTMT dimaleate],scaled lipid accumulation score,[2],0.519
NC(=O)CCCSc1nc(N)nc(-c2c(Cl)cc3c4c(cccc24)COC3)n1,scaled lipid accumulation score,[1],0.86 (active)
same,scaled lipid accumulation score,[2],0.886 (active)
O=P(O)(O)OC1[C@H](O)[C@H](O)C(O)[C@H](O)[C@H]1O (stereo partly drawn) [D-myo-Inositol-1-phosphate (sodium salt)],scaled lipid accumulation score,[3],0.012
CCCCCCC=CCCCCCCCCCCOC(C)=O [11-cis Vaccenyl Acetate],scaled lipid accumulation score,[3],≤ 0
Nc1nc(Nc2ccc(S(N)(=O)=O)cc2)nn1C(=S)Nc1c(F)cccc1F [Cdk1/2 Inhibitor III],scaled lipid accumulation score,[1],0.782
CCCCC/C=C\C[C@@H](O)/C=C/C=C\C/C=C\CCCC(=O)O,scaled lipid accumulation score,library stock concentration: 100 uM,≤ -0.021
CCc1cc2c(cc1CC)CC(NC[C@H](O)c1ccc(O)c3[nH]c(=O)ccc13)C2.O=C(O)C=CC(=O)O [Indacaterol Maleate],scaled lipid accumulation score,[2],1.15 (active)
CCC(NC(C)C)C(O)c1ccc(O)c2[nH]c(=O)ccc12 (configuration not stated) [Procaterol hcl],scaled lipid accumulation score,library stock concentration: 6.9 mM,≤ -0.006
CCC(NC(C)C)C(O)c1ccc(O)c2[nH]c(=O)ccc12 (configuration not stated) [Procaterol hydrochloride],scaled lipid accumulation score,library stock concentration: 6.1 mM,≤ 0
same,scaled lipid accumulation score,[2],≤ -0.006
CCc1cc2c(cc1CC)CC(NC[C@H](O)c1ccc(O)c3[nH]c(=O)ccc13)C2 [Indacaterol Maleate],scaled lipid accumulation score,[1],0.494
O=C(O)c1cc2ccccc2[nH]1 [Indole-2-carboxylic acid],scaled lipid accumulation score,[2],≤ 0
Cc1nc2ccc(-n3ncc(C(=O)c4cc5ccccc5[nH]4)c3N)cc2[nH]1 [listing 1 of 2 here],scaled lipid accumulation score,[4],0.004
same,scaled lipid accumulation score,[5],≤ -0.001
same,scaled lipid accumulation score,[6],≤ 0
Cc1nc2ccc(-n3ncc(C(=O)c4cc5ccccc5[nH]4)c3N)cc2[nH]1 [listing 2 of 2 here],scaled lipid accumulation score,[2],0.907 (active)
CC(C)c1cc(C(C)C)c(CC(=O)NS(=O)(=O)Oc2c(C(C)C)cccc2C(C)C)c(C(C)C)c1 [Avasimibe],scaled lipid accumulation score,[1],≤ 0
same,scaled lipid accumulation score,[2],≤ 0
COc1cc(/C=C/c2ccc(Cl)cc2)cc(OC)c1,scaled lipid accumulation score,[3],≤ 0
COc1cccc(NC(=O)/C=C/c2ccc(Cl)cc2)c1 [listing 1 of 2 here],scaled lipid accumulation score,[2],1.2 (active)
COc1cccc(NC(=O)/C=C/c2ccc(Cl)cc2)c1 [listing 2 of 2 here],scaled lipid accumulation score,[2],0.153
CCCCC/C=C\CCCCCCCCCCCCC(=O)O [14(Z)-Eicosenoic Acid],scaled lipid accumulation score,[3],≤ 0
CN1CCN(c2ccc3nc(-c4c(N)c5c(F)cccc5[nH]c4=O)[nH]c3c2)CC1 [listing 1 of 2 here],scaled lipid accumulation score,[4],0.779
CN1CCN(C(=O)c2nc3ccc(Cl)cc3[nH]2)CC1,scaled lipid accumulation score,[2],0.076
"CN1CCN(c2ccc3nc(-c4c(N)c5c(F)cccc5[nH]c4=O)[nH]c3c2)CC1 [Dovitinib (TKI-258, CHIR-258)]",scaled lipid accumulation score,[1],1.25 (active)
same,scaled lipid accumulation score,[2],1.13 (active)
CN1CCN(c2ccc3nc(-c4c(N)c5c(F)cccc5[nH]c4=O)[nH]c3c2)CC1 [listing 2 of 2 here],scaled lipid accumulation score,[5],0.945 (active)
same,scaled lipid accumulation score,[6],1.11 (active)
same,scaled lipid accumulation score,[2],1.08 (active)
CN1CCN(c2ccc3nc(-c4c(N)c5c(F)cccc5[nH]c4=O)[nH]c3c2)CC1 [Dovitinib (TKI-258) Dilactic Acid],scaled lipid accumulation score,[2],0.445
CCOc1ccc(-c2nc3ccc(-c4nc5ccc(N6CCN(C)CC6)cc5[nH]4)cc3[nH]2)cc1,scaled lipid accumulation score,library stock concentration: 8.9 mM,0.339
CC(O)C(=O)O.CC(O)C(=O)O.CN1CCN(c2ccc3nc(-c4c(N)c5c(F)cccc5[nH]c4=O)[nH]c3c2)CC1 [Dovitinib (TKI-258) Dilactic Acid],scaled lipid accumulation score,[1],1.27 (active)
CC[C@@H]1Cn2c(c3nc(-c4ccccc4)nc-3n(C)c2=O)N1,scaled lipid accumulation score,[2],0.008
c1cnc2cc3c(cc2n1)[C@@H]1CNC[C@H]3C1 [Varenicline tartrate],scaled lipid accumulation score,[2],≤ 0
NC(=O)[C@@H]1CCCN1C(=O)[C@H](Cc1c[nH]cn1)NC(=O)[C@@H]1CCC(=O)N1,scaled lipid accumulation score,[2],≤ 0
CC[C@@H](C(=O)[C@@H](C)[C@@H](O)[C@H](C)CCc1ccc(C)c(O)c1C(=O)O)[C@H]1O[C@](CC)([C@H]2CC[C@](O)(CC)[C@H](C)O2)C[C@@H]1C [Lasalocid sodium salt],scaled lipid accumulation score,,0.439
CC[C@@H](C(=O)[C@@H](C)[C@@H](O)[C@H](C)CCc1ccc(C)c(O)c1C(=O)O)[C@H]1O[C@](CC)([C@H]2CC[C@](O)(CC)[C@H](C)O2)C[C@@H]1C [Lasalocid sodium],scaled lipid accumulation score,[2],0.665
COc1ccc(C2CC(c3c(O)cc(C)oc3=O)=NCCS2)c(OC)c1 (configuration not stated),scaled lipid accumulation score,[2],0.164
CCCCC[C@](C)(O)/C=C/[C@H]1[C@H](O)CC(=O)[C@@H]1CCCCCCC(=O)O [15(S)-15-methyl Prostaglandin E1],scaled lipid accumulation score,[3],0.012
Cc1nnc(-c2ccc3occ(-c4ccc([S+](C)[O-])cc4)c3c2)o1 (configuration not stated),scaled lipid accumulation score,[2],0.106
NC(=O)Cc1cccc(C(=O)c2ccccc2)c1N [Nepafenac],scaled lipid accumulation score,[1],≤ 0
same,scaled lipid accumulation score,[2],0.098
O=C(O)C1CSCN1 (configuration not stated),scaled lipid accumulation score,[2],≤ 0
COc1c(OC)c2occc2c2oc(=O)ccc12 [Pimpinellin],scaled lipid accumulation score,[2],≤ 0
O=C(O)CCC/C=C/C[C@@H]1[C@@H](/C=C/[C@@H](O)COc2cccc(C(F)(F)F)c2)[C@H](O)C[C@@H]1O [5-trans Fluprostenol],scaled lipid accumulation score,[3],0.008
c1ccc(CN(CC2=NCCN2)c2ccccc2)cc1 [Antazoline HCl],scaled lipid accumulation score,[1],≤ 0
same,scaled lipid accumulation score,[2],0.363
CC(C)COCC(CN(Cc1ccccc1)c1ccccc1)N1CCCC1.Cl (configuration not stated),scaled lipid accumulation score,library stock concentration: 12.4 mM,0.96 (active)
c1ccc(CN(CC2=NCCN2)c2ccccc2)cc1 [Antazoline phosphate],scaled lipid accumulation score,[2],0.143
CC(C)COCC(CN(Cc1ccccc1)c1ccccc1)N1CCCC1 (configuration not stated) [Bepridil hydrochloride],scaled lipid accumulation score,,0.677
same,scaled lipid accumulation score,library stock concentration: 5 mM,0.569
same,scaled lipid accumulation score,[2],0.175 and 0.195
c1ccc(CN(CC2=NCCN2)c2ccccc2)cc1 [Antazoline hydrochloride],scaled lipid accumulation score,,0.544
same,scaled lipid accumulation score,[2],0.11

# Reference: the supplement of paper PMC9135407
